The campaign covered roughly 190,000 compounds. About 930 (0.49%) were called active. The list shows a part of the results. Entries with a potency or affinity are not part of this list. Unmarked numbers belong to inactive results.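 The calls were made as follows: active = z-score of insulin promoter reporter brightness in nuclei below -3 at 5 µM, with at least 500 cells counted; inconclusive = wells with under 500 cells, flagged as toxic or sparse; inactive = the rest.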
Experiment: insulin promoter down-regulators in MIN6 cells, imaging, high-content screening, mouse beta cells (AID 1628)
Settings: MIN6 insulin promoter GFP reporter, at 5 µM, active compounds read low

Compound | z-score
CCn1c(SCC(=O)c2c[nH]c3ccccc23)nc2cc(S(=O)(=O)N3CCOCC3)ccc21 | 3.09
Nc1c(C(=O)Nc2nccs2)sc2nc(-c3cccs3)cc(C(F)(F)F)c12 | 5.95
COc1cc(C2C(C#N)=C(C)NC3=C2C(=O)CC(C)(C)C3)ccc1O (stereo unspecified) | -4.47 (active)
CCCc1cc(=O)[nH]c(SCC(=O)NCCCC(=O)OCC)n1 | 3.15
Cc1ccccc1N1C(=O)CC(c2c[nH]c3ccccc23)C1=O (stereo unspecified) | 3.5
COc1cccc(NC(=O)N2CCN(c3nnnn3-c3ccccc3)CC2)c1 | 3.09
CC(C)C1S/C(=N/N=C/c2ccco2)NC1=O (stereo unspecified) | 3.25
CC(C)(C)NC(=O)c1nn(Cc2ccccc2)c(=O)c2ccccc12 | 1.76
Cn1cc(/C=C2\SC(=S)N(NC(=O)c3ccccc3)C2=O)c2ccccc21 | 6.71
CC(C)c1nc2oc3c(N4CCN(C)CC4)ncnc3c2c2c1CCC2 | -3.12 (active)
O=C1CN(C(=O)COc2ncnc3ccccc23)c2ccccc2N1 | 4.05
Cc1ccccc1NCC(=O)N/N=C/c1c[nH]c2ccccc12 | 4.05
CCOc1ccc(-n2c(O)c(/C=N/Nc3nnc(C)c(=O)[nH]3)c3ccccc3c2=O)cc1 | -5.62 (active)
Cc1cccc(OCCNc2nc3c(c(=O)n(C)c(=O)n3C)n2C)c1 | 4.22
Fc1ccc(-c2nnc3ccc(N4CCc5ccccc5C4)nn23)cc1 | -3.5 (active)
COc1ccc(C2CC(C(F)(F)F)n3nc(C(=O)NCc4cn(C)nc4C)c(Cl)c3N2)cc1 (stereo unspecified) | -9.71 (active)
CCOC(=O)c1sc(NCCNc2nc(C)c(C(=O)OCC)s2)nc1C | -0.64
Cn1c(SCC(=O)NC2CCCCCC2)nnc1-c1cccs1 | 2.42
O=C(O)C1CCN(C(=O)OCc2ccccc2)CC1 | -4.9 (active)
CCc1nnc(NC(=O)CCC(=O)NCc2ccccc2OC)s1 | 4.05
COc1ccc2c(n1)Sc1nc3ccccc3nc1N2 | 9.57
CCOC(=O)CC1C(=O)NCCN1c1nc2c(C)cccn2c(=O)c1/C=C1\SC(=S)N(CC(C)C)C1=O (stereo unspecified) | 16.9
COc1cc(S(=O)(=O)N2CCOCC2)ccc1NC(=O)COC(=O)C12CC3CC(CC(C3)C1)C2 | 3.88
c1cncc(-c2nc(NCc3ccco3)c3ccccc3n2)c1 | -3.11 (active)

Compound | z-score
CCOC(=O)c1cc2c(ccn2C)n1CC(=O)N1CCC(Cc2ccccc2)CC1 | -3.62 (active)
CCCCCn1nc(-c2ccccc2)c2nc3ccccc3nc21 | 4.99
CCN(CC)c1ccc(/C=C(/C#N)c2nc3ccc(C)cc3[nH]2)c(OC(C)C)c1 | 10.8
Cc1cccc(OCC(=O)NNC(=O)Nc2cccc(Cl)c2)c1C | -5.42 (active)
C=CCn1c(SCC(=O)Nc2cc3oc4ccccc4c3cc2OC)nnc1-c1cnccn1 | -3.06 (active)
CCOC(=O)CC1C(=O)NCCN1c1nc2ccc(C)cn2c(=O)c1/C=C1\SC(=S)N(CC(C)C)C1=O (stereo unspecified) | 10.8
COc1ccccc1N1CCN(C/C(O)=C(\C#N)c2nc(-c3ccccc3)cs2)CC1 | 3.2
O=C(N/N=C/c1cn(-c2ccccc2)nc1-c1ccccc1)c1ccco1 | -4.01 (active)
CCOC(=O)c1c2c3c(c(Cl)ccc3[nH]c1=O)C(=O)c1ccccc1-2 | -3.28 (active)
N#CC(C#N)=C1C=C2C=C(N3CCCCC3)CCC2CC1 (stereo unspecified) | 18.2
COc1ccc2c(c1)C(C)=CC(C)(C)N2C(=O)CNCc1ccc2c(c1)OCO2 | -4.43 (active)
Oc1ccc2ccccc2c1N=Nc1ccccn1 | -8.6 (active)
COc1ccc2nc(SCC(=O)Nc3ccc(S(=O)(=O)N4CCCC4)cc3)c(C#N)cc2c1 | 3.47
Cn1c(=O)c(NC2CCCCC2)c2c3c(cccc31)C(=O)c1ccccc1-2 | 16.9
COc1ccc(/C=C2\CC/C(=C\c3ccc(OC)cc3OC)C2=O)c(OC)c1 | 5.49
CN1CCN(c2ccccc2NC(=O)c2ccc(N3CCCC3)c([N+](=O)[O-])c2)CC1 | -3.01 (active)
CC(/C=N/NC(=O)c1ccncc1)=C\c1ccc(C(C)C)cc1 | 3.19
CC(=O)Nc1ccc2nc(NC(=O)COc3cccc(C)c3)sc2c1 | 1.98
CCN(CC)c1ccc2cc(-c3nc4ccccc4[nH]3)c(=O)oc2c1 | 17.2
Cc1ccc2c(c1)C(c1ccccc1)N(C(=O)c1cc3ccccc3oc1=O)CC(=O)N2 (stereo unspecified) | -4.42 (active)
COc1ccc(C2C(Oc3ccccc3C)C(=O)N2Cc2ccc(F)cc2)cc1OC (stereo unspecified) | -5.19 (active)
O=C(CSc1nc2[nH]ncc2c(=O)n1-c1ccccc1)NCCc1ccccc1 | 2.5
O=C(Nc1ccc(N2CCN(C(=O)c3ccco3)CC2)c(Cl)c1)c1cc2ccccc2o1 | -5.03 (active)
CCc1nnc(NC(=O)CSc2ccc(-c3cccs3)nn2)s1 | 1.38

Compound | z-score
CCN1C=CC2=C(C#N)C(N)C(C#N)(C#N)C(c3ccccc3C(F)(F)F)C2C1 (stereo unspecified) | 11
CN(C)c1ccc(/C=C2\C(=N)N3C(=NC2=O)Sc2cc(S(C)(=O)=O)ccc23)cc1 | 3.93
Oc1[nH]c2c(Cl)cc(Cl)cc2c1N=NC(=S)NCC1CCCO1 (stereo unspecified) | -3.65 (active)
O=C(O)CCC(=O)N1CC=C(c2ccccc2)CC1 | -3.14 (active)
CCn1c(SCC(=O)Nc2cc(OC)c(OC)c(OC)c2)nnc1-c1cccs1 | -4.1 (active)
CC1CCN(C(=O)CNS(=O)(=O)c2ccc(Br)s2)CC1 | 3.37
N#C/C(=C\c1ccc(N2CCOCC2)o1)c1ccccc1 | 4.39
O=C(Nc1ccccc1)C(O)C(O)C(=O)Nc1ccccc1 (stereo unspecified) | -0.63
CCN(CCNC(=O)C1CCCN(S(=O)(=O)CC)C1)c1ccccc1 (stereo unspecified) | 3.08
Cc1cccc2c(C(=O)N3CCN(C(=O)c4ccco4)CC3)cc(-c3cccc(Br)c3)nc12 | -4.53 (active)
O=C(NCC1CCCO1)C1CCN(S(=O)(=O)N2CCCC2)CC1 (stereo unspecified) | 3.58
N#CCc1nc(CSc2nc3ccccc3s2)cs1 | 4.03
COc1cc(N2CCCC2)c(OC)cc1/C=C1/NC(=S)NC1=O | 17.8
CC1=C/C(=C\C=C(C#N)C#N)N(C)c2ccccc21 | 4.05
CC(C)(C)c1nc(NC(=O)Nc2ccccc2)sc1Br | -4.02 (active)
N#C/C(=C/c1ccc(N2CCOCC2)o1)C(=O)Nc1ccccc1 | 4.15
CCCS(=O)(=O)N1CCN(Cc2ccccc2[N+](=O)[O-])CC1 | -3.06 (active)
Cc1ccn2c(=O)cc(C)nc2c1 | 2.27
N#Cc1c(NC(=S)NC(=O)c2ccccc2)sc2c1CCN(CCc1ccccc1)C2 | 5.28
CC1(C)CC(N2CCCC2)=CC(=[N+]2CCCCCC2)C1 | -4.54 (active)
COc1ccc(CCNc2oc(COc3ccccc3Cl)nc2C#N)cc1OC | -3.1 (active)
CCc1cc(C(=O)OC)c(NC(=O)CC2Sc3ccc(C(F)(F)F)cc3NC2=O)s1 (stereo unspecified) | 3.33
COc1cccc(C2=N/C(=C\N(C)C)C(=O)O2)c1 | 0.86
NS(=O)(=O)c1ccc(NC=C2C(=O)OC3(CCCCC3)OC2=O)cc1 | 3.78

Compound | z-score
C/C(N)=C(/C#N)C(=O)CSc1nnnn1-c1ccc(C)cc1C | -3.38 (active)
CCN1CCc2c(sc(NC(=O)Nc3ccc(Cl)c(Cl)c3)c2C(N)=O)C1 | 16
COc1cc(NC(=O)Cn2cnc3sc(C)c(S(=O)(=O)N4CCN(C)CC4)c3c2=O)cc(OC)c1OC | 1.41
CCCNc1c(F)c(F)c2c(C)c3ccccc3nc2c1F | 5.94
Cn1c(CNc2nc3ccccc3n2C)nc2ccccc21 | 1.15
CCN(CC)c1ccc(/C=N/N2CCN(Cc3ccc(Cl)cc3)CC2)c(O)c1 | -5.88 (active)
COCCCNC(=O)c1c(N)n(/N=C/c2cccnc2)c2nc3ccccc3nc12 | -3.07 (active)
CNC(=O)c1c(NC(=O)c2ccc(S(=O)(=O)N3CCCc4ccccc43)cc2)sc2c1CCN(C)C2 | 8.33
CC1CCN(S(=O)(=O)c2ccc(NC(=O)N3c4ccccc4Sc4ccccc43)cc2)CC1 | -3.77 (active)
CC(C)CCNC(=S)Nc1ccc([N+](=O)[O-])cc1 | -5.03 (active)
CCOc1ccc(C2=C(C=Nc3c(C)n(C)n(-c4ccccc4)c3=O)C(c3ccc(F)cc3)c3ccccc3O2)cc1 (stereo unspecified) | -4.16 (active)
Cc1c(C(=O)NCc2cccnc2)oc2ccc(S(=O)(=O)N3CCCCCC3)cc12 | -5.16 (active)
CCn1c(NCCc2ccc(OC)c(OC)c2)nc2c1c(=O)n(C)c(=O)n2C | -5.44 (active)
Cc1ccc(-n2cc(-c3ccc([N+](=O)[O-])cc3)[nH]c2=S)c(C)c1 | -6.17 (active)
CCN1CC=C2C(C1)C(c1ccc(Cl)s1)C(C#N)=C(N)C2(C#N)C#N (stereo unspecified) | 15.5
COC(=O)c1cc(Nc2cc(C)c3ccc(O)cc3n2)cc(C(=O)OC)c1 | -3.19 (active)
Cc1cc(C)cc(N=Cc2[nH]c3ccc(Br)c(Cl)c3c2O)c1 | 13.9
Cc1sc2ncn(CC(=O)NCCCC(=O)N3CCN(c4ncccn4)CC3)c(=O)c2c1C | -4.71 (active)
Cc1ccc(C)c(Cn2c(C)nc3c(sc(=S)n3-c3ccccc3)c2=O)c1 | 2.17
O=C(O)CC12CSc3[nH]c(=O)sc3C1c1ccccc1OC2=O (stereo unspecified) | 3.25
CC1CCN(S(=O)(=O)c2ccc3c(c2)c(=O)c(C(=O)N2CCCCC2)cn3C)CC1 | 4.9
N#C/C(=C\c1ccc(N2CCCCC2)o1)C(N)=O | 7.37
CCc1c(C(=O)NC2CCCCC2)[nH]c(C)c1C(C)=O | 3.85
COc1ccc(NC(=O)CCN2CCCC(C)C2)cc1 (stereo unspecified) | 1
